This passage reports growth results from PubChem BioAssay (NCI).

Common to all, as to assay: NCI-60 one-dose screen, 48 h (100 = growth as untreated, 0 = no growth, -100 = all killed)
One assay relates to NCI-H23 lung. The note with it: 10 µM unless noted.
A further assay has as its system NCI-H226 lung. The note with it: 10 µM unless noted.
The test system of another assay is NCI-H322M lung. The following applies: 10 µM unless noted.
For another assay, the system named is HOP-62 NSCLC. The note with it: 10 µM unless noted.
A further assay has as its system NCI-H460 lung. The note with it: 10 µM unless noted.
The test system of another assay is HOP-92 NSCLC. The note with it: 10 µM unless noted.
Another assay concerns A549/ATCC NSCLC. The note with it: 10 µM unless noted.
For another assay, the system named is 786-0 renal. The following applies: 10 µM unless noted.
A further assay concerns COLO 205 colon. The following applies: 10 µM unless noted.
For the next assay, the system named is DU-145 prostate. The following applies: 10 µM unless noted.
The next assay deals with K-562 leukemia. The following applies: 10 µM unless noted.
The subject of a further assay is MALME-3M melanoma. The following applies: 10 µM unless noted.
For the next assay, the system named is MDA-MB-231 breast. The note with it: 10 µM unless noted.
The subject of a further assay is SF-268 CNS. The note with it: 10 µM unless noted.
The next assay deals with SF-295 CNS. The following applies: 10 µM unless noted.
The subject of another assay is SF-539 CNS. The following applies: 10 µM unless noted.
A further assay relates to UACC-257 melanoma. The note with it: 10 µM.
A further assay deals with M14 melanoma. The following applies: 10 µM unless noted.
A further assay relates to RXF 393 renal. The note with it: 10 µM unless noted.

The structures appear in SMILES notation. The panel holds about 83,000 compounds, 20% with a hit somewhere; the sample as a whole holds those more often.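 Treatment: one concentration, 48 hours, 96-well format. Scoring: percent growth, with anything below 10 considered active.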 A number with no mark means an inactive call. Calls of active or inactive are those of the source.

Turning to `O=c1oc2cc(OS(=O)(=O)c3ccc(F)cc3)ccc2c2c1CCCCC2`, the growth with NCI-H23 lung is 66.1%; in the assay on NCI-H226 lung, 55.1%; in the assay on NCI-H322M lung it was 90.4%; with HOP-62 NSCLC, 96.4%; in the assay on NCI-H460 lung, 65.5%; with HOP-92 NSCLC it was 60%. Also, the growth is 55.9% in the assay on A549/ATCC NSCLC; 76.2% in the assay with 786-0 renal; 24.4% with COLO 205 colon; 78.7% in the assay on DU-145 prostate; 31.6% with K-562 leukemia; 83.5% with MALME-3M melanoma. In addition, the growth in the assay on MDA-MB-231 breast is 90.5%; in the assay on SF-268 CNS, 86.8%; in the assay with SF-295 CNS, 63.4%; in the assay with SF-539 CNS, 78.6%; in the assay on UACC-257 melanoma, 62.1%; with M14 melanoma, 69.4%.

With `C/C(=C\c1csc(C)n1)[C@@H]1C[C@@H]2O[C@]2(C)CCC[C@H](C)[C@H](O)[C@@H](C)C(=O)C(C)(C)[C@@H](O)CC(=O)N1`, the growth in the assay with NCI-H23 lung was -70% (active); in the assay on NCI-H226 lung, -60.3% (active); in the assay with NCI-H322M lung it was -83.3% (active); in the assay on HOP-62 NSCLC, -69.5% (active); in the assay on NCI-H460 lung, -85.5% (active); with HOP-92 NSCLC it was -47.2% (active). Moreover, the growth was -79.8% (active) in the assay on A549/ATCC NSCLC; -22.5% (active) with 786-0 renal; -62.5% (active) in the assay on COLO 205 colon; -78.9% (active) in the assay on DU-145 prostate; 1.67% (active) in the assay with K-562 leukemia; 66.3% with MALME-3M melanoma. In addition, the growth in the assay with MDA-MB-231 breast is -54.7% (active); in the assay with RXF 393 renal, -83.3% (active); in the assay with SF-268 CNS, -47.8% (active); in the assay with SF-295 CNS, -64.6% (active); in the assay on SF-539 CNS, -87.4% (active); with M14 melanoma, -44.1% (active).

Consider `COc1cc(/C=C2\CCCC3=C2N=C2SC(C)=NN2C3c2cc(OC)c(OC)c(OC)c2)cc(OC)c1OC` (stereo not drawn), for which the growth with NCI-H23 lung is 23.2%; in the assay on NCI-H226 lung, 27.7%; with NCI-H322M lung it was 28.5%; in the assay on HOP-62 NSCLC it was -0.72% (active); with NCI-H460 lung, -13.9% (active); in the assay with HOP-92 NSCLC, 91.9%. In addition, the growth in the assay with A549/ATCC NSCLC was 39.9%; with 786-0 renal, 34.5%; with COLO 205 colon, 19.2%; in the assay with DU-145 prostate it was 4.69% (active); in the assay with K-562 leukemia, 6.05% (active); in the assay with MDA-MB-231 breast, -39.6% (active). For the same compound, the growth in the assay on RXF 393 renal was 24.2%; in the assay on SF-268 CNS, 9.86% (active); with SF-295 CNS, 5.96% (active); with SF-539 CNS, -21.6% (active); with UACC-257 melanoma, 49.3%; in the assay on M14 melanoma, 10.6%.

Turning to `O=C(CN1CCOCC1)Nc1ccc(-c2nc3ccccc3s2)cc1`, the growth in the assay on NCI-H23 lung was 99.5%; with NCI-H226 lung it was 95%; in the assay with NCI-H322M lung it was 100%; in the assay on HOP-62 NSCLC, 106%; in the assay with NCI-H460 lung, 99.7%; in the assay with HOP-92 NSCLC, 83.3%. Besides, the growth with A549/ATCC NSCLC was 93.8%; in the assay on 786-0 renal, 101%; in the assay on COLO 205 colon it was 115%; in the assay with DU-145 prostate, 109%; with K-562 leukemia it was 99.3%; in the assay with MALME-3M melanoma, 117%. For the same compound, the growth was 96.8% in the assay on MDA-MB-231 breast; 111% with RXF 393 renal; 110% in the assay with SF-268 CNS; 98.2% in the assay on SF-295 CNS; 89.7% in the assay on SF-539 CNS; 101% in the assay with UACC-257 melanoma. For the same compound, the growth with M14 melanoma was 101%.

For the compound `COc1cc(Cn2c(SCCC(=O)Nc3ccc(F)cc3)nc3ccccc3c2=O)cc(OC)c1OC`, the growth in the assay on NCI-H23 lung was 90.5%; in the assay on NCI-H226 lung, 79%; with NCI-H322M lung, 81.1%; with HOP-62 NSCLC, 82.7%; in the assay on NCI-H460 lung it was 96.8%; with HOP-92 NSCLC, 55.1%. Moreover, the growth with A549/ATCC NSCLC was 83.5%; with 786-0 renal, 90.5%; in the assay with COLO 205 colon it was 95.8%; in the assay with DU-145 prostate, 101%; with K-562 leukemia it was 70.8%; with MALME-3M melanoma, 91.7%. Further, the growth in the assay with MDA-MB-231 breast is 65.9%; with RXF 393 renal, 74.3%; in the assay with SF-268 CNS, 80.9%; in the assay with SF-295 CNS, 88.2%; in the assay with SF-539 CNS, 84.2%; with UACC-257 melanoma, 93.2%. The growth in the assay on M14 melanoma was 93%.

`Cc1ccc(-c2csc3nc(C)c(CCCl)c(=O)n23)cc1`: the growth in the assay on NCI-H23 lung is 87.5%; in the assay on NCI-H226 lung, 78.6%; with NCI-H322M lung it was 98.5%; with HOP-62 NSCLC, 87.8%; with NCI-H460 lung, 99.5%; in the assay with HOP-92 NSCLC, 80.8%. Moreover, the growth in the assay on A549/ATCC NSCLC is 98%; in the assay with 786-0 renal, 104%; in the assay on COLO 205 colon it was 119%; in the assay on DU-145 prostate it was 104%; in the assay on K-562 leukemia, 95%; in the assay with MALME-3M melanoma it was 107%. The growth in the assay with MDA-MB-231 breast was 79.9%; in the assay on RXF 393 renal it was 106%; in the assay on SF-268 CNS, 91.4%; in the assay with SF-295 CNS, 104%; in the assay with SF-539 CNS it was 108%; in the assay on M14 melanoma, 103%.

On to `CCNCc1ccncc1`, for which the growth in the assay with NCI-H23 lung is 105%; in the assay on NCI-H226 lung it was 103%; in the assay with NCI-H322M lung, 104%; in the assay on HOP-62 NSCLC it was 104%; in the assay with NCI-H460 lung it was 102%; with HOP-92 NSCLC, 107%. The growth was 99.4% with A549/ATCC NSCLC; 97.7% in the assay with 786-0 renal; 106% in the assay with COLO 205 colon; 108% in the assay on DU-145 prostate; 94.5% in the assay with K-562 leukemia; 101% with MALME-3M melanoma. Further, the growth in the assay on MDA-MB-231 breast was 114%; in the assay with RXF 393 renal, 112%; in the assay with SF-268 CNS, 106%; with SF-295 CNS, 102%; in the assay with SF-539 CNS, 103%; in the assay on UACC-257 melanoma it was 96.3%. Further, in the assay on M14 melanoma, the growth was 94.5%.

As for `COc1cc2c(cc1OC)C1(C)N(CC2)C(=O)OC1(C)C` (stereo not drawn), the growth with NCI-H23 lung is 110%; in the assay on NCI-H226 lung, 92.8%; in the assay on NCI-H322M lung, 101%; with HOP-62 NSCLC, 111%; in the assay with NCI-H460 lung, 101%; in the assay with HOP-92 NSCLC, 101%. Besides, the growth is 102% in the assay with 786-0 renal; 120% with COLO 205 colon; 112% in the assay on DU-145 prostate; -78.1% (active) with K-562 leukemia; 122% in the assay with MALME-3M melanoma; 115% in the assay on MDA-MB-231 breast. Further, the growth in the assay on RXF 393 renal was 99%; in the assay on SF-268 CNS, 103%; in the assay with SF-295 CNS it was 103%; in the assay on SF-539 CNS, 106%; with UACC-257 melanoma, 95.6%; in the assay on M14 melanoma, 101%.

On to `Nc1c(C(=O)Nc2cccc(C(F)(F)F)c2)sc2nc3c(cc12)C(O)CCC3` (stereo not drawn), for which the growth is 39.5% in the assay on NCI-H23 lung; 56.3% in the assay on NCI-H226 lung; 27.2% with NCI-H322M lung; 40.7% with HOP-62 NSCLC; 14.5% in the assay with NCI-H460 lung; 67.2% in the assay with HOP-92 NSCLC. For the same compound, the growth with A549/ATCC NSCLC was 24.7%; in the assay with 786-0 renal, 47.4%; with COLO 205 colon it was 9.16% (active); in the assay with DU-145 prostate, 9.15% (active); in the assay with K-562 leukemia it was 14.4%; in the assay on MALME-3M melanoma it was 51.2%. The growth with MDA-MB-231 breast was 61.9%; with SF-268 CNS, 45.6%; with SF-295 CNS, 27.2%; in the assay on SF-539 CNS it was 21.6%; in the assay on UACC-257 melanoma, 44.2%; in the assay with M14 melanoma it was 30.9%.

For the compound `OC1CC2c3ccccc3C1c1ccccc12` (stereo not drawn), the growth is 101% in the assay on NCI-H23 lung; 106% in the assay with NCI-H226 lung; 114% with NCI-H322M lung; 108% in the assay with HOP-62 NSCLC; 110% in the assay with NCI-H460 lung; 96.2% with HOP-92 NSCLC. Besides, the growth is 100% in the assay with A549/ATCC NSCLC; 98.9% in the assay on 786-0 renal; 112% with COLO 205 colon; 117% with DU-145 prostate; 111% in the assay on K-562 leukemia; 110% in the assay on MALME-3M melanoma. The growth in the assay with MDA-MB-231 breast was 110%; in the assay with RXF 393 renal, 111%; in the assay with SF-268 CNS, 105%; in the assay on SF-295 CNS, 107%; in the assay with SF-539 CNS, 108%; in the assay on M14 melanoma, 98.4%.
